Reference: PubChem BioAssay (NCI)
Compounds without any hit were thinned out: in the full panel of roughly 83,000, 20% have a hit.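 In brief: 96-well plates, 48 h treatment, single concentration, percent growth endpoint.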 A number with no mark means an inactive call. Activity calls are given as the source filed them. The calls were made as follows: active = growth percent below 10; inactive = the rest.

Key:
Assay in all cases: NCI-60 one-dose screen, 48 h (100 = growth as untreated, 0 = no growth, -100 = all killed)
Settings in all cases: 10 µM
[1] = system: DU-145 prostate
[2] = system: K-562 leukemia
[3] = system: MALME-3M melanoma
[4] = system: MDA-MB-231 breast
[5] = system: RXF 393 renal
[6] = system: SF-268 CNS
[7] = system: SF-295 CNS
[8] = system: SF-539 CNS
[9] = system: UACC-257 melanoma
[10] = system: HCT-15 colon
[11] = system: HT29 colon
[12] = system: SNB-75 CNS
[13] = system: SNB-19 CNS
[14] = system: U251 CNS
[15] = system: PC-3 prostate
[16] = system: SK-MEL-5 melanoma
[17] = system: UACC-62 melanoma
[18] = system: LOX IMVI melanoma
[19] = system: SK-MEL-28 melanoma
[20] = system: M14 melanoma

Compound | growth [1] | growth [2] | growth [3] | growth [4] | growth [5] | growth [6] | growth [7] | growth [8] | growth [9] | growth [10] | growth [11] | growth [12] | growth [13] | growth [14] | growth [15] | growth [16] | growth [17] | growth [18] | growth [19] | growth [20]
Cc1cc(C)nc(NS(=O)(=O)c2ccc(Nc3nc4nc(NCc5ccccc5)nc(-c5ccc(O)cc5)c4c(=O)[nH]3)cc2)n1 | 33% | 37.8% | -12.6% (active) | 29.2% | -1.77% (active) | 27.8% | 27.3% | 39.9% | 66.1% | 18.5% | 32.2% | 48.2% | 28.2% | 11.9% | 1.02% (active) | 4.9% (active) | 21.8% | 23.4% |  | 
NS(=O)(=O)Oc1ccc(NC(=O)C2CCCCCC2)cc1 | 117% | 96.1% | 102% | 103% | 116% | 98.5% | 99% | 98.3% | 100% | 100% | 108% | 96.1% | 101% | 100% | 96.5% | 101% | 99.7% | 98.8% | 104% | 
O=C(/C=C/c1cccc(B(O)O)c1)c1cccc(B(O)O)c1 | -69.4% (active) | 11.5% | 26.4% | -9.31% (active) | -86.7% (active) | -28.5% (active) | -14.6% (active) | -30.8% (active) | -11% (active) | -40.4% (active) |  | 45.3% | 43.9% |  | 26.1% | 22.1% |  | -85.6% (active) | -21.4% (active) | -56.3% (active)
COc1ccc(N=Nc2cc(OC)c(OC)c(OC)c2)cc1 | 97.3% | 69.4% | 77.9% | 89.4% | 86% | 91.3% | 83.6% | 82.6% | 84.9% | 82% |  | 78.7% | 89% | 79.5% | 67.2% | 80% |  | 79% | 92% | 74.3%
COc1ccc2c(c1)C(=O)/C(=C/c1ccc([N+](=O)[O-])o1)O2 | -85% (active) | -34.8% (active) | -77.8% (active) | -76.9% (active) | -78.3% (active) | -72.7% (active) | 3.29% (active) | -49.8% (active) | -85.6% (active) | -48.5% (active) | -63% (active) | 9.47% (active) | 19.9% | -55.1% (active) | 58.9% | -91.3% (active) | -89% (active) | -77.4% (active) | -71.1% (active) | 
CNC(=O)c1cc(Oc2ccc3c(c2)sc2nc(-c4ccc(N)cc4)cn23)ccn1 | 7.79% (active) | 12% | 66.8% | 22.2% | 43.8% | 41.9% | 18% | 6.43% (active) |  | 11% | 0.705% (active) | 38.4% | 32.1% | 11.5% | 29.2% | -0.651% (active) | 41.9% | 22.7% |  | 15.5%
Oc1ccc(/C=N/N=C2c3ccccc3-c3ccccc32)c(O)c1 | 90% | 64.8% | 105% | 48.3% | 49.6% | 83.1% | 101% | 89.1% | 84.7% | 46.4% | 97.5% | 73.1% | 80.3% | 78.7% | 72.9% | 25.8% | 58.6% | 70.3% | 74.5% | 
O=C(CI)OCC(COC(=O)CI)OC(=O)CI | 59.5% | 41.6% | 24.3% | 91.3% | 24.7% | 93.2% | 94.8% | 114% | 76.5% | 53% |  | 116% | 101% | 100% | 94% | 93.1% | 80.9% |  | 92.3% | 83.2%
CCCC1(CN2c3ccccc3Sc3ccc(Cl)cc32)CCN(CC)C1 (stereo not given) | -32.3% (active) | -61.9% (active) | -61.5% (active) | -28.4% (active) | -33.7% (active) | 25.9% | -89.4% (active) | -7.27% (active) | 4.91% (active) | 3.6% (active) | -68% (active) | 1.99% (active) | -36.3% (active) | -92% (active) | 5.75% (active) | -95.9% (active) | -21.4% (active) | -100% (active) | -67.8% (active) | 
NC1=NC(c2ccccc2)C2=C(N1)/C(=C/c1ccccc1)CCC2 (stereo not given) | 117% | 76.4% | 103% | 101% | 101% | 91.7% | 95% | 92.8% | 83.8% | 84.9% |  | 85.6% | 97.5% |  | 78.7% | 98.9% | 77.5% | -4.8% (active) |  | 61.9%
Nc1ncnc2c1ncn2C1(CO)OCC(O)C(O)C1O (stereo not given) | 104% | 110% | 98.6% | 109% | 110% | 95.3% | 101% | 96.5% | 101% | 105% | 88.8% | 90.6% | 103% | 101% | 103% | 103% | 105% | 94.4% | 105% | 
CCOC(=O)CN(c1sc(C)c(C)c1C(=O)OCC)S(=O)(=O)c1ccc(C)cc1 | 92.1% | 103% | 106% | 72.9% | 92.1% | 107% | 103% | 107% | 98.8% | 99.3% | 111% | 91.7% | 86.6% |  | 74.5% | 73.2% | 68.2% | 87.4% | 102% | 
O=c1oc2c(cc1-c1ccc(F)cc1)C(O)Oc1ccccc1-2 (stereo not given) | 98.1% | 66.7% | 58.4% | 77.8% | 93.9% | 81.4% | 84.2% | 74.4% | 84.1% | 63.4% | 66.8% | 63.4% | 95.9% |  | 92.9% | 34.8% | 44.5% | 77.8% | 88.6% | 
CN(C)CCCSc1ccccc1NC1=C(Cl)C(=O)C(Nc2ccccc2SCCCN(C)C)=C(Cl)C1=O | 87.4% | -18.8% (active) | -28.8% (active) | 44.9% | 45.8% | 43.7% | 101% | 42.8% | 85% | 72.1% | 22.7% | 105% | 90.6% | 23% | 42.8% | 91.1% | 60.7% | -81.7% (active) | 104% | 
CC[C@@H](C(=O)[C@H](C)[C@H](O)[C@@H](C)[C@H]1O[C@H]([C@@H](CC)C(=O)O)CC[C@H]1C)C1O[C@]2(C=C[C@@H](O)[C@]3(CC[C@@](C)([C@H]4CC[C@](O)(CC)[C@H](C)O4)O3)O2)[C@H](C)C[C@@H]1C (stereo not given in full) | 51.3% | 6.72% (active) | -83.6% (active) | 17.3% | -8.61% (active) | 38% | -12.6% (active) | 2.48% (active) | 35.3% | 25.7% | 26.1% | -12.7% (active) | -13.3% (active) | 14.2% | 27.5% | -99.2% (active) | -92.2% (active) | 29.3% | -93% (active) | 
